HT1080 IDH1KD tx = kills HT-1080 cells with IDH1 knockdown; HT-1080 IDH1 knockdown viability, ATP luminescence, 48 h; Potency, µM (top dose mostly 46.1 µM), without a hit: top-dose activity, negative = toxicity, actives largely listed as cytotoxic; actives 2% (n = 360,000); AID 686971;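 note: potency is the fitted concentration of half-maximal effect; 0% = DMSO wells and -100% = cell-free medium wells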
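Knockdown cells (IDH1KD HT-1080) received compounds 2 h after plating at 750 cells/well and were kept 48 h at 37 °C in 5% FBS RPMI. A CellTiter-Glo luminescence read gave % activity for curve fitting.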
TGFb inhibitor = blocks TGF-b signaling; HepG2 CAGA-GFP TGF-b/SMAD3 reporter, GFP fluorescence, 18 h; TGF-beta stimulated, 500 pg/mL final; Potency, µM (titrated, usually from 46.1 µM), for inactives: at the top dose activity, negative = inhibition, usual class: inhibitors; actives 1.2% (n = 410,000); AID 588855; note: potency is the fitted concentration of half-maximal effect; % is set by controls: 0 for no effect and ±100 for the full control effect; nearly all actives have a fitted effect of over 65% in size
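First, reporter cells (HEPG2 CAGA-GFP) rested 2 h at 37 degrees C. Next, compounds were pinned in and TGF-beta added to 500 pg/mL final. After 18 h, GFP was imaged per cell and summed per well.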
HepG2 tox = kills HepG2 cells in TGF-b inhibitor counter-screen; Potency, µM (top dose mostly 46.1 µM), for the others: at the highest dose activity change, negative = cytotoxicity, actives largely listed as cytotoxic; HepG2 CAGA-GFP viability, ATP luminescence, 18 h; actives 0.76% (n = 410,000); note: potency is the fitted concentration of half-maximal effect
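HepG2 CAGA-GFP cells (1000/well, DMEM with 1% FBS) received compound, then TGF-beta at 500 pg/mL final, and were incubated 18 hours at 37 degrees C. Viability was read by CellTiter-Glo luminescence. Media-only wells were set as complete cell-killing and DMSO as no toxicity.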
IL-1B inflam inh = inhibitors of inflammasome signaling (IL-1 beta secretion); AID 743279; THP-1 LPS/ATP IL-1B secretion, AlphaLISA, 16 h; stronger effect = lower value; activity change, % at 57.5 µM; actives 4.7% (n = 360,000); in the data active = activity change below about -50%; inconclusive = mostly about -30% to -49%; note: % is set by controls: 0 for no effect and ±100 for the full control effect
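Secreted IL-1B measured by AlphaLISA bead assay after 16 h compound exposure of THP-1 cells; compounds (final up to 57.5 uM) added 1 h before LPS (250 ng/mL) and ATP (1.25 mM) stimulation; lower signal means less secretion.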
Giardia killer = Giardia lamblia killing; Giardia lamblia trophozoite viability; activity change, % at 7.66 µM, hits read low; actives 0.15% (n = 340,000); in the data active = activity change below about -80%; inconclusive = between about -30% and that limit;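 note: parasites exposed to compound for two days anaerobically before the ATP read; % is set by controls: 0 for no effect and ±100 for the full control effect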
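Luminescence from cellular ATP indicates surviving trophozoites (100 cells/well) following 48 hrs anaerobic compound treatment at 37 deg C; signal develops 15-30 min at room temperature.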
HT1080NT lethal = kills 2HG-producing HT-1080-NT fibrosarcoma cells; Potency, µM (top dose mostly 46.1 µM), for inactives: top-dose activity, negative = less viability, most hits filed as cytotoxic; AID 686970; actives 1.6% (n = 360,000); HT-1080-NT fibrosarcoma viability, CellTiter-Glo ATP luminescence, 48 h;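 note: NT is the 2HG producing partner of a matched IDH1 knockdown line; potency is the fitted concentration of half-maximal effect; 0% = DMSO-treated cells and -100% = media-only wells without cells; nearly all actives have a fitted effect of over 55% in size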
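Viability of the 2HG-overproducing fibrosarcoma line after 48 hours of compound exposure at 37 degrees C was determined by luminescence with CellTiter-Glo, and concentration-effect curves were then fitted and categorized.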
An asterisk follows results filed as active; ? = inconclusive; nt = no result given. Most compounds without a hit are left out; they make up all but 6.5% or so of the library. Unless noted, calls come from the whole dose curve; as a rule, active = well fitted curve in the direction sought with a large enough effect; inconclusive = small, poorly fitted or top-dose-only effect, or another doubt; inactive = no such curve, though single readings can be large; an effect the other way counts as inactive or inconclusive.

SMILES | HT1080 IDH1KD tx | TGFb inhibitor | HepG2 tox | IL-1B inflam inh | Giardia killer | HT1080NT lethal
O=c1[nH]c(CN(CCO)CCO)nc2c1C1(CCCCC1)Cc1ccccc1-2 | -5% | -4% | 7% | ? | 8 | -8%
O=C(Cc1ccccc1F)Nc1ccc(S(=O)(=O)N2CCCC2)cc1 | 4% | 0% | 5% | -51* | ? | 9%
Cc1ccc(-n2nnnc2CCl)cc1 | ? | ? | -44% | -101* | -17 | ?
Cc1ccc(CS(=O)Cc2ccc(C(=O)N3CCN(c4ccc(F)cc4)CC3)o2)cc1 (stereo not given) | -1% | ? | -8% | ? | 23 | -7%
O=C(NCC(c1cccs1)N1CCOCC1)c1cccnc1 (stereo not given) | -1% | -2% | -7% | 19 | -8 | -4%
CCOC(=O)c1[nH]c(C)c(C(=O)NCc2ccc(Cl)cc2)c1C | -25% | -21% | -15% | 35 | 8 | ?
COc1cc(/C=C2\SC(=S)N(NC(=O)c3ccc(O)c(OC)c3)C2=O)ccc1O | -19% | 27% | -21% | -11 | -14 | -8%
Fc1ccc(F)c(Nc2c3c(nc4ccc(Cl)cc24)CCC3)c1 | nt | ? | 18µM* | nt | nt | nt
CCn1c(C)nc2cc(C(=O)N/N=C/c3ccccc3C)ccc21 | -17% | 13% | 7% | ? | 5 | 10%
COc1cc(/C=C/C(=O)c2cccc([N+](=O)[O-])c2)cc(OC)c1OC | ? | ? | -100% | -61* | 4 | ?
Cc1cc(C)cc(NC(=O)Nc2ccccc2N2CCCCC2)c1 | -15% | -24% | 0% | -74* | 15 | -2%
CC1CN(c2ccc([N+](=O)[O-])c(NCCOc3ccc(Cl)cc3)c2)CC(C)N1 (stereo not given) | ? | ? | 14µM* | -27 | -3 | ?
CN(C)CCCn1c(SCC(=O)Nc2nc(-c3cccc(Br)c3)cs2)nc2ccccc2c1=O | 16µM* | ? | -100% | -90* | 7 | 21µM*
COCCNC(=O)c1onc(CS(=O)(=O)c2cc(C)cc(C)c2)c1C(=O)NCCOC | 0% | 4% | 1% | 4 | -2 | 14%
Cc1c(C(=O)NCc2cccc(Cl)c2)sc(=O)n1Cc1ccc(C(=O)N(C)C)cc1 | -8% | -10% | 2% | -12 | nt | -16%
COCCn1c(SCC(=O)Nc2ccccc2)nnc1-c1ccoc1C | 8% | 15% | 0% | -15 | -11 | 1%
CC(=O)N1CCN(c2ccc(NC(=O)c3ccc4c(c3)OCCO4)cc2Cl)CC1 | -20% | 2% | -11% | -88* | -14 | -21%
CCc1c(C(C)S(=O)(=O)c2ccc(C)cc2)[nH]c(=O)n1-c1ccc(C)cc1 (stereo not given) | -2% | -17% | -32% | -10 | 6 | 6%
O=C1C(Br)=Cc2cccc3cccc1c23 | -1% | 22% | -20% | -75* | -2 | 2%
Cc1cccc(Nc2nc(-c3ccc(F)cc3)cs2)n1 | -15% | 0% | -15% | -22 | -3 | -3%
CC(C)(C)SCCNC(=O)/C=C/c1ccc(F)cc1 | ? | -3% | 8% | 0 | ? | ?
Cc1ccc(C)c(CN2CCC(CNC(=O)Nc3ccc(C)c(C)c3)CC2)c1 | 1% | 0% | -6% | -64* | 6 | 10%
O=C(Nc1ccc(S(=O)(=O)Nc2ncccn2)cc1)c1cccc(Cl)c1 | nt | -5% | -3% | nt | nt | nt
COc1cccc(CNC(=O)c2ccc(N3CCOCC3)c([N+](=O)[O-])c2)c1 | -18% | 4% | 1% | -12 | 9 | 10%
O=C(NN1C(=O)c2ccccc2NC1c1ccoc1)c1ccc([N+](=O)[O-])cc1 (stereo not given) | -5% | ? | -19% | ? | -2 | 1%
SMILES | HT1080 IDH1KD tx | TGFb inhibitor | HepG2 tox | IL-1B inflam inh | Giardia killer | HT1080NT lethal
COC(=O)/C=C/C(=O)N1CCN(c2ccccc2)CC1 | 21% | -4% | 7% | -91* | 1 | 19%
O=C(Nc1nc2ccc(F)cc2s1)c1cccs1 | -26% | -3% | -30% | -1 | 2 | -2%
CCOc1cc(CN2CCN(S(=O)(=O)Cc3ccccc3)CC2)ccc1OC | -5% | 13% | 0% | 15 | -28 | 14%
Cc1ccc(S(=O)(=O)Nc2ccccc2/C=N/c2nc3ccccc3n2C(C)C)cc1 | 15µM* | ? | -29% | -4 | 8 | 18µM*
CC(C)n1c(O)c(N=NC(=O)C2COc3ccccc3O2)c2ccccc21 (stereo not given) | ? | 3% | 8% | -89* | 1 | -24%
COc1ccc(C(=O)c2ccc(N(C)C)cc2)c2ccccc12 | 2.8µM* | ? | -16% | 55 | 9 | 1.6µM*
CCn1ncc(/C=N\NC(=O)c2csc3ccccc23)c1C | 5.2µM* | -15% | -2% | 19 | -3 | ?
Cc1cc(/C=C2/SC(=S)N(c3cccc(Cl)c3)C2=O)c(C)n1-c1cccnc1 | 3.3µM* | ? | -4% | -64* | 15 | ?
COc1cccc(CNC(=O)C2CCCN(S(=O)(=O)c3ccc4c(ccn4C)c3)C2)c1 (stereo not given) | nt | 5% | 5% | nt | nt | nt
COc1cc(C(=O)Nc2ccc(C(=O)c3cccs3)cc2)cc(OC)c1OC | ? | 11% | -26% | 46 | -30 | -19%
O=S(=O)(NCC(c1ccco1)S(=O)(=O)c1cccs1)c1ccccc1 (stereo not given) | nt | -11% | 3% | nt | nt | nt
CN1CCN(C(c2cccc(C(F)(F)F)c2)c2nnnn2Cc2ccccc2)CC1 (stereo not given) | ? | ? | -36% | -54* | 10 | ?
COc1ccc(Cl)cc1C(=O)NCCCSc1ccccc1 | 3% | -23% | -13% | -54* | -2 | 6%
CCOc1ccc(CCNC(=O)c2sc3ncccc3c2-n2c(C)ccc2C)cc1 | nt | ? | -29% | nt | nt | nt
CCC(=O)NC(C)c1cc(Cl)c2cccnc2c1O (stereo not given) | nt | 1.8µM* | -58% | nt | 18 | nt
COc1cc(/C=C2/CC/C(=C/c3ccc(O)c(OC)c3)C2=O)ccc1O | 21µM* | -7% | -33% | -17 | -1 | 18µM*
COCCOC(=O)c1c(NC(=O)CN2CCc3ccccc32)sc(C(N)=O)c1C | -11% | 7% | -7% | 28 | ? | -1%
COc1ccc(CNCc2cccc(C)c2)cc1 | -25% | -1% | 4% | -11 | 7 | -4%
CCc1ccc(OCCOCC(O)CN2CCN(Cc3ccc(Cl)cc3)CC2)cc1 (stereo not given) | ? | ? | -42% | -53* | -1 | ?
Cc1c(C(=O)NCc2cccnc2)oc2ccc(S(=O)(=O)N3CCCCC3)cc12 | 14µM* | -4% | -41% | -5 | 9 | ?
